Assay results as given in PubChem BioAssay (EPA / NIEHS).
Where “and” joins values, the source holds several entries; their conditions need not be identical. Identical values can stand only once. More than one record can exist for a structure, and the calls need not agree. Calls of active or inactive are those of the source. The calls were made as follows: active = hit-call score of the fitted dose curve at least 0.9, where 1 is the maximum; inactive = score below 0.9.

Assay: ATG_AP_2_CIS: Attagene CIS-FACTORIAL HepG2 Assay for human Activator Protein 2 (AP-2) (AID 2282932)
Conditions: HepG2 AP-2 cis-reporter, Attagene transcription factor profiling; AC50: actives raise or lower the signal unless noted; outcome: actives raise or lower the signal unless noted
Method: ATG_CIS is a cell-based, multiplexed-readout assay that uses HepG2, a human liver cell line, with measurements taken at 24 hours after chemical dosing in a 24-well plate.ATG_AP_2_CIS is one of 52 assay component(s) measured or calculated from the ATG_CIS assay. It is designed to make measurements of mRNA induction, a form of inducible reporter, as detected with fluorescence intensity signals by Reverse transcription polymerase chain reaction (RT-PCR) and Capillary electrophoresis technology.Data from the assay component ATG_AP_2_CIS was analyzed into 1 assay endpoint. This assay endpoint, ATG_AP_2_CIS, was analyzed with bidirectional fitting relative to DMSO as the negative control and baseline of activity. Using a type of inducible reporter, measures of mRNA for gain or loss-of-signal activity can be used to understand the reporter gene at the transcription factor-level as they relate to the gene TFAP2A and TFAP2B and TFAP2D. Furthermore, this assay endpoint can be referred to as a primary readout, because this assay has produced multiple assay endpoints where this one serves a reporter gene function. To generalize the intended target to other relatable targets, this assay endpoint is annotated to the dna binding intended target family, where the subfamily is basic helix-turn-helix leucine zipper.
Human liver HepG2 cells are transiently transfected with multiple reporter transcription units (MRTUs) in 6-well plates using FuGene 6 reagent (Roche; 3 ml FuGene/1 mg DNA). The MRTU constructs are regulated by a cis-regulating element (promoter). […] A major difference between the CIS and TRANS system is that in CIS activities of endogenous TFs are measured, whereas the TRANS assay evaluates changes in activities of exogenous, chimeric NR-Gal4 proteins. […] At the end of 24 hour incubation, total RNA was isolated using TriZol reagent (Invitrogen). The isolated RNA is then reverse-transcribed using oligo(dT) primer and Mo-MLV reverse transcriptase (Invitrogen) with DNAse I (Ambion) treatment for 30 min. The one-tenth of the produced cDNA was amplified by PCR using Taq DNA polymerase (Invitrogen) and two reporter sequence-specific primers. The PCR products were fluorescently labeled by primer extension with 6-arboxyfluorescein (6-FAM) 5'-labeled reporter sequence-specific primer (2 min at 95 C, 20 s at 68 C and 10 min at 72 C) and these products were digested with 5U of HpaI (New England Biolabs) for 2h at 37 C. The fragments were purified using Qiaquick PCR columns (Qiagen), analyzed on an ABI 3130xL genetic analyzer (Applied Biosystems) with peak positions identified by using a set of X-rhodamine (ROX)-labeled MapMarker1000 molecular weight standards (BioVentures). The raw capillary electrophoresis data was processed using Attagraph software (Attagene).

SMILES | outcome | AC50
FC(F)(F)C1(F)C(F)(F)C(F)(F)C(F)(F)C1(F)F | inactive | –
CC(C)c1c(C(=O)Nc2ccccc2)c(-c2ccccc2)c(-c2ccc(F)cc2)n1CC[C@@H](O)C[C@@H](O)CC(=O)O | inactive | –
C=CC(C)(CCC=C(C)C)OC(C)=O (stereo not given) | inactive | –
COc1cc([N+](=O)[O-])ccc1N | inactive | –
Cc1cc(C(=C2C=CC(=Nc3ccc(S(=O)(=O)O)cc3)C=C2)c2ccc(Nc3ccc(S(=O)(=O)O)cc3)cc2)cc(S(=O)(=O)O)c1N | inactive | –
C[C@]12CC[C@@H]3c4ccc(O)cc4CC[C@H]3[C@@H]1CC[C@@H]2OC(=O)CCC1CCCC1 | inactive | –
Cc1ccc(C)c(S(=O)(=O)O)c1 | inactive | –
COC(=O)CC(C(C)=O)C(=O)OC (stereo not given) | inactive | –
O=C(O)C(F)(F)OC(F)(F)C(F)(F)OC(F)(F)C(F)(F)OC(F)(F)C(F)(F)C(F)(F)C(F)(F)F | – | 93.6 µM (active) and 28.1 µM (active)
C=CCOCC(CO)(CO)CO | inactive | –
Brc1cc(Br)c(Oc2c(Br)cc(Br)c(Br)c2Br)cc1Br | inactive | –
CCOC(=O)c1nc(C(Cl)(Cl)Cl)n(-c2ccc(Cl)cc2Cl)n1 | – | 25.3 µM (active)
O=C(NCc1ncc(C(F)(F)F)cc1Cl)c1c(Cl)cccc1Cl | inactive | –
O=C1C=CC(=O)N1c1cccc(N2C(=O)C=CC2=O)c1 | inactive | –
O=C(O)c1cccc(C(=O)O)n1 | inactive | –
FC(F)(F)C1(F)C(F)(F)C(F)(F)C(F)(F)C(F)(C(F)(F)F)C1(F)F (stereo not given) | inactive | –
CC1=NN(c2ccccc2)C(=O)C1 | inactive | –
O=P(O)(O)CCC(F)(F)C(F)(F)C(F)(F)C(F)(F)C(F)(F)C(F)(F)F | inactive | –
CCCCC(CC)C(=O)O (stereo not given) | inactive | –

SMILES | outcome | AC50
Brc1ccc(Oc2ccc(Br)cc2Br)cc1 | inactive | –
FC(F)=C(F)C(F)(F)C(F)(F)C(F)(F)C(F)F | inactive | –
O=C1NS(=O)(=O)c2ccccc21 | inactive | –
CCOC(C)=O | inactive | –
c1cc2cccc3c4cccc5cccc(c(c1)c23)c54 | inactive | –
CCCC=O | inactive | –
O=C(F)C(F)(F)C(F)(F)C(F)(F)C(F)F | inactive | –
CCCCCCc1ccc(N)cc1 | inactive | –
O=C(c1ccccc1)c1ccccc1 | inactive | –
Cc1[nH]nc2c1N=C(c1ccccc1Cl)c1cc([N+](=O)[O-])ccc1N2 | – | 3.12 µM (active)
Nc1ccn([C@@H]2O[C@H](CO)[C@@H](O)C2O)c(=O)n1 (stereo not given in full) | inactive | –
CCCCCCC(C)(C)C(=O)O | inactive | –
COc1cc(OC)nc(NC(=O)NS(=O)(=O)Nc2ccccc2C(=O)N(C)C)n1 | inactive | –
CCCCc1ccc2ccccc2c1S(=O)(=O)O | inactive | –
O=C(C=C(O)C(F)(F)F)C(F)(F)F | inactive | –
NC(=NCCCCCCN=C(N)/N=C(\N)Nc1ccc(Cl)cc1)/N=C(\N)Nc1ccc(Cl)cc1 | inactive | 16.9 µM (active)
NNC(=O)CCCCC(=O)NN | inactive | –
CCCCCCCCCCCC[N+](C)(C)Cc1ccccc1 | inactive | 15.7 µM (active)
O=C1c2ccccc2C(=O)c2c(O)c(O)cc(O)c21 | inactive | –
